In publication PMC5540273 (PLoS ONE, 2017):

Experiments:
Details in all cases: concentration: 1 μM, replicates: in singlicate; n = 1
CSNK1A1L = tested on: CSNK1A1L
CSNK1A1 = tested on: CSNK1A1
CSNK1D = tested on: CSNK1D
CSNK1E = tested on: CSNK1E
CSNK1G1 = tested on: CSNK1G1
CSNK1G2 = tested on: CSNK1G2
CSNK1G3 = tested on: CSNK1G3
CSNK2A1 = tested on: CSNK2A1
CSNK2A2 = tested on: CSNK2A2
CTK = tested on: T1, CTK
T1 construct: gene MATK

DAPK1 = tested on: DAPK1
DAPK2 = tested on: DAPK2
DAPK3 = tested on: DAPK3
DCAMKL1 = tested on: T2, DCAMKL1
T2 construct: gene DCLK1

DCAMKL2 = tested on: T3, DCAMKL2
T3 construct: gene DCLK2

DCAMKL3 = tested on: T4, DCAMKL3
T4 construct: gene DCLK3

DDR1 = tested on: DDR1
DDR2 = tested on: DDR2
DLK = tested on: T5, DLK
T5 construct: gene MAP3K12

DMPK2 = tested on: T6, DMPK2
T6 construct: gene CDC42BPG
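Also: KINOMEscan kinase panel screen.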

SMILES	%Inh (CSNK1A1L) [%]	%Inh (CSNK1A1) [%]	%Inh (CSNK1D) [%]	%Inh (CSNK1E) [%]	%Inh (CSNK1G1) [%]	%Inh (CSNK1G2) [%]	%Inh (CSNK1G3) [%]	%Inh (CSNK2A1) [%]	%Inh (CSNK2A2) [%]	%Inh (CTK) [%]	%Inh (DAPK1) [%]	%Inh (DAPK2) [%]	%Inh (DAPK3) [%]	%Inh (DCAMKL1) [%]	%Inh (DCAMKL2) [%]	%Inh (DCAMKL3) [%]	%Inh (DDR1) [%]	%Inh (DDR2) [%]	%Inh (DLK) [%]	%Inh (DMPK2) [%]
CSc1ccc(-c2cc3ncnc(SCC(=O)O)c3s2)cc1	11	21	0	0	1	0	0	22	17	14	12	0	0	0	15	8	0	8	44	0
O=C(NCCNc1ccnc(Nc2ccc(F)cc2)n1)Nc1ccccc1F [GSK1379880]	16	0	11	9	1	0	16	0	3	0	0	0	9	19	0	24	29	18	0	0
Cc1nnc(-c2ccc3ncc(-c4ccc(S(C)=O)cc4)n3c2)o1 (stereo not shown)	9	7	0	0	24	5	0	0	18	27	22	0	0	18	0	0	8	24	0	0
CC(=O)Nc1ccc(COc2ccc(Nc3ccnc4cc(-c5ccccn5)ccc34)cc2)cc1.Cl [GW440148]	0	0	24	33	9	0	29	5	11	3	0	0	21	5	0	9	29	0	71	2
COc1ccc(COc2cc(-n3cnc4ccccc43)sc2C(N)=O)cc1 [GSK1024304]	13	0	0	30	11	5	22	4	13	0	3	10	8	0	8	0	0	0	25	7
